Several values for one entry are separate records, joined by “and”; a condition that tells them apart may be missing. Equal values may be shown once. The whole screen tested about 260,000 compounds, of which about 1,500 (0.58%) were called active. About 5% were inconclusive and are not listed. Only a sample is shown. Results with a measured potency or affinity are listed apart. Unmarked numbers belong to inactive results.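 Rule for the calls: active = inhibition above a set limit at one or more doses, reproduced on every date tested; inconclusive = results disagree between test dates, or hit never tested in dose response; inactive = the rest.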

The assay concerns the target Virion infectivity factor (Human immunodeficiency virus type 1 group M subtype B (isolate BH10)) + Virion infectivity factor (Human immunodeficiency virus type 1 group M subtype B (isolate BRU/LAI)) + Virion infectivity factor (Human immunodeficiency virus type 1 group M subtype B (isolate PCV12)) + Virion infectivity factor (Human immunodeficiency virus type 1 group M subtype B (isolate HXB2)) + DNA dC->dU-editing enzyme APOBEC-3G (Homo sapiens) (UniProt P69720+P69721+P69722+P69723+Q9HC16). The experiment in a line: HIV-1 Vif–A3G interaction blockers – biochemical, TR-FRET, GST-Vif 1-94, biotin-A3G peptide, dose response retest, primary screen (AID 1117319).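 Note: Vif residues 1-94 fused to GST binding biotinylated APOBEC3G peptide 110-148; 0% = full assay without inhibitor and 100% = GST in place of GST-Vif.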 Conditions: TR-FRET GST-Vif / biotin-A3G peptide binding; hits give high values. A general note: In TR-FRET formats the signal depends on donor and acceptor labels being close together.
As for `CC12CCC(=O)C=C1CCC1C2C(O)CC2(C)C1CCC2(O)C(=O)COC(=O)COCC(=O)O` (configuration not stated), the inhibition is 0.66%. To `CNC(=O)COC(=O)c1cc2c(s1)CCCC2` belongs 0.25%; to `COc1ccccc1NC(=O)c1ccc(NC(=O)c2cc3c(s2)CCC3)cc1`, -2.47%.

In the case of `Cc1c(/C=N/O)c2ccccn2c1C(=O)c1ccc(F)cc1`, the inhibition was -0.95%.

For the compound `CC(C)C1CC(C(F)(F)F)n2nc(C(=O)O)cc2N1` (configuration not stated), the inhibition was 7.12%. To `Cc1cc(C)nc(SCc2nnc(SCC(=O)Nc3nc(-c4ccccc4)cs3)n2C)n1` belongs -21.4%; to `Cc1ccc(N2CCN(c3ccc(C)cc3)C2c2ccncc2)cc1`, 13.1%; to `Cc1ccc(N2CCN(c3ccc(C)cc3)C2c2cccnc2)cc1`, -3.62%.

`N#CCCN(C(=O)COC(=O)c1cc(S(=O)(=O)N2CCOCC2)ccc1Cl)c1ccc(F)cc1`: the inhibition is -1.91%. On to `CC(=O)Nc1ccc2nc(NC(=O)CS(=O)(=O)c3ccccc3)sc2c1`, for which the inhibition is 5.59%.

Turning to `Cc1[nH]c(=O)[nH]c(=O)c1S(=O)(=O)Nc1cccc(C(F)(F)F)c1`, the inhibition is -6.82%. To `Cc1ccc(NS(=O)(=O)c2c(C)[nH]c(=O)[nH]c2=O)cc1C` belongs 0.84%.

In the case of `Cc1ccc(C)c2[nH]c(=O)c(CCNC(=O)c3cc4ccccc4o3)cc12`, the inhibition is 24.9%. On to `O=C(Cc1ccccc1)NC1CCN(C(=O)c2ccc([N+](=O)[O-])cc2)CC1`, for which the inhibition is -1.3%. To `CCOc1ccccc1CN1CCN(Cc2csc(C(C)=O)c2)CC1CCO` (configuration not stated) belongs 3.88%; to `Nc1nonc1C(=O)N/N=C/c1ccc(-c2cccc([N+](=O)[O-])c2)o1`, -3.49%. Then `Cc1cc([N+](=O)[O-])c(C)cc1-c1ccc(/C=N/NC(=O)Cn2nnnc2N)o1`, with 9.49%. Take `C=CCN1C(=O)C(CC(=O)Nc2ccc(C)cc2)SC1=Nc1c(C)n(C)n(-c2ccccc2)c1=O` (configuration not stated): the inhibition was 4.69%. Then `O=C(Cc1c(F)cccc1Cl)NCc1cccnc1`, with -4.5%.

As to `CC(=O)Nc1ccc(OCC(O)CN2CCN(c3ccc(Cl)cc3)CC2)cc1` (configuration not stated), the inhibition is 22.8%. To `Cc1ccc(SCCCCN2C(=O)NC(C)(C)C2=O)cc1` belongs -3.51%; to `CC1(C)NC(=O)N(CCSc2ccc(Cl)cc2)C1=O`, -1.11%. `CCc1cccc(CC)c1NC(=O)C(NS(=O)(=O)c1cccs1)c1ccccc1` (configuration not stated): the inhibition was 9.9%. To `CCOC(=O)C1=C(COC(=O)c2ccc(Cl)nc2)NC(=O)NC1C` (configuration not stated) belongs 5.43%; to `CC1NC(=O)NC1CCCCC(=O)O` (configuration not stated), 3.51%. Then `O=C(O)CCCCCCCCCCC1CCC(O)C1O` (configuration not stated), with -4.99%; and `CC(=O)N(c1ccccc1C)c1ccccc1C`, with -4.05%. To `CSCCC(NC(=O)c1ccccc1)C(=O)NCCCSc1ccccc1` (configuration not stated) belongs -3.49%.

Take `O=C(CCC1CCCC1)NNC(=O)c1ccccc1O`: the inhibition was -4.22%. For `CC(C)NS(=O)(=O)c1ccc(OCC(=O)NCCC2=CCCCC2)cc1`, the inhibition was 2.83%.

Regarding `COc1ccc(CCNC(=O)COc2ccc(S(=O)(=O)N3CCCC3)cc2)cc1`, the inhibition was -4.34%.

Take `Cc1nnc(SCC(=O)N2CCN(S(=O)(=O)c3ccccc3)CC2)s1`: the inhibition is -8.25%. To `CCc1ccc(/C=N/n2c(C3CCCCC3)n[nH]c2=S)cc1` belongs -5.47%; to `CC(C)(CO)NCc1cc(Br)ccc1OCc1ccccc1`, -4.77%. For `CCC1=NN2C(=N)/C(=C\c3ccc(OCCOc4ccc(NC(C)=O)cc4)c(OC)c3)C(=O)N=C2S1`, the inhibition was -0.34%. Then `COc1ccc(C(=O)c2ccc(OC)cc2O)c(O)c1`, with 4.6%; and `COc1ccc(OC)c(N)c1`, with 14.5%. To `CCOC(=O)Cc1ncccc1C(=O)Nc1ccc(Oc2ccccc2)cc1` belongs -1.5%; to `COc1ccc(C(=O)NCc2nnc(SCC(=O)Nc3nc4ccc(C)cc4s3)o2)cc1OC`, 9%. Turning to `COc1ccc(C(=O)NCc2nnc(SCC(=O)Nc3nc4ccccc4s3)o2)cc1OC`, the inhibition is 0.33%. Then `Cc1ccc(CSc2nc3ccncc3n2CC(=O)Nc2cc(C)cc(C)c2)cc1`, with -48.6%; and `Cc1sc2ncnc(SCC(=O)NC(=O)NCc3ccco3)c2c1C`, with -3.92%.

Turning to `Cc1sc2ncnc(NCc3ccco3)c2c1C`, the inhibition was 23.1%. Then `COc1ccc2c(c1)CC(C1(O)C(=O)N(C)c3ccccc31)C2=O` (configuration not stated), with -5.17%; and `CC(=O)c1ccc(NC(=O)Nc2ccc3c(c2)nc(C)n3C)cc1`, with 11.4%. To `Cc1ccc(NC(=O)Nc2ccc3c(c2)nc(C)n3C)cc1` belongs 66.9%; to `COc1ccc(NC(=O)CN(C)C(=O)CSc2nc3ccccc3s2)cc1`, -0.85%. Then `Cc1ccc(-n2nc3c(c2NC(=O)c2ccc(Br)o2)CSC3)c(C)c1`, with 17%; and `Cc1ccccc1-n1nc2c(c1NC(=O)c1ccc(Br)o1)CSC2`, with 17.6%; and `COc1ccc(NC(=O)COC(=O)c2ccc(S(=O)(=O)N3CC(C)CC(C)C3)cc2)cc1OC` (configuration not stated), with 0.85%.

Take `CC(=O)Nc1ccc(Nc2nc3ccccc3nc2NS(=O)(=O)c2ccccc2)cc1`: the inhibition was 17.2%.

Take `CC(=O)Nc1ccc(S(=O)(=O)Nc2nc3ccccc3nc2Nc2cccc(O)c2)cc1`: the inhibition is 6.78%. On to `CC(=O)Nc1ccc(S(=O)(=O)Nc2nc3ccccc3nc2Nc2ccc(O)cc2)cc1`, for which the inhibition was -3.02%. For `CC(=O)Nc1ccc(S(=O)(=O)Nc2nc3ccccc3nc2Nc2ccc(S(N)(=O)=O)cc2)cc1`, the inhibition is 23.8%. To `Cc1ccc(NC(=O)CS(=O)(=O)c2c[nH]c3ccccc23)c(C)c1` belongs -0.62%. To `COCCNC(=S)N/N=C(\C)CCc1ccc2c(c1)OCO2` belongs 3.32%.

For the compound `Cc1cc(NC(=O)/C=C/c2ccco2)ccc1NC(=O)c1ccccc1`, the inhibition was 11.7%. For `COc1ccc(/C=C/C(=O)NNC(=O)c2cc(C)oc2C)cc1`, the inhibition is 1.71%. Then `Cc1ccc(O)c(NC(=S)NC(=O)/C=C/c2ccco2)c1`, with -4.52%; and `COc1cccc(NC(=S)NC(=O)/C=C/c2ccco2)c1`, with 28.1%.

In the case of `O=C(/C=C/c1ccco1)Nc1ccccc1C(=O)Nc1cccc(C(=O)O)c1`, the inhibition is 30.8%. On to `CC(=O)c1ccc(NC(=S)NC(=O)/C=C/c2ccco2)cc1`, for which the inhibition was 9.46%.

Regarding `O=C(/C=C/c1ccco1)NC(=S)Nc1ccccc1`, the inhibition was 10.3%. Then `Cc1cc(C(=O)NNC(=O)/C=C/c2ccccc2Cl)c(C)o1`, with -12.6%. In the case of `COc1cc(OC)cc(C(=O)NCC(=O)OCc2nc3ccccc3s2)c1`, the inhibition is 5.21%.

Turning to `COC(=O)C(NC(=O)c1ccccc1)(Nc1cc(C)cc(C)n1)C(F)(F)F` (configuration not stated), the inhibition is -5.13%. In the case of `COc1ccc(CN2C(=O)C(CC(=O)NCCCCc3ccccc3)CC(C(=O)N(C(C)C)C(C)C)=C2C)cc1` (configuration not stated), the inhibition was 6.93%.

As to `CN(Cc1ccccc1)C(=O)CCC(=O)N(C)Cc1ccccc1`, the inhibition is 0.41%.

Take `C=CCNc1nc2c(c(=O)[nH]c(=O)n2C)n1Cc1cccc(C)c1`: the inhibition was -3.73%. Regarding `CCN(CC)CCOC(=O)c1ccc(NC(=O)COc2cc(=O)n(CC)c3ccccc23)cc1`, the inhibition is 3.06% and 4.99%. Then `COCCCN1C(=O)c2ccc(C(=O)NCc3ccco3)cc2C1=O`, with 1.46%; and `CC(C)C(=O)N1CCN(c2ccccc2NC(=S)NC(=O)/C=C/c2ccco2)CC1`, with 4.53%; and `O=C(/C=C/c1ccco1)NC(=S)Nc1cc(C(F)(F)F)ccc1N1CCOCC1`, with 31.6%. Consider `CS(=O)(=O)N(CCC#N)Cc1ccc(C=O)o1`, for which the inhibition was -8.77%. To `CS(=O)(=O)N(CCC#N)Cc1ccc(/C=C2\C(=O)Nc3ccccc32)o1` belongs -11%; to `CS(=O)(=O)N(CCC#N)Cc1ccco1`, 0.4%; to `Cc1ccc(Sc2ccc(/C=C3/C(=O)NN(c4ccccc4)C3=O)o2)cc1`, 22.1%.

Turning to `COc1cc2c(cc1OC)CN(C(=O)c1cc3ccccc3oc1=O)CC2`, the inhibition is 1.51%. Consider `Cc1ccc(S(=O)(=O)N2CCC[C@H]2C(=O)OCCN2C(=O)c3ccccc3C2=O)cc1`, for which the inhibition is -7.91%. To `COC(=O)CN(C(=S)Nc1ccccc1)C1CC(=O)N(c2ccc(OC)cc2)C1=O` (configuration not stated) belongs -1.92%; to `Cc1cccc(NC(=O)C2CC(=O)NC(Nc3nc4ccccc4s3)=N2)c1` (configuration not stated), 11.6%. Turning to `O=C(COc1ccccc1)N1CCN(C(=O)c2cccs2)CC1`, the inhibition was 17.7%. In the case of `C=CCc1cc(/C=C/c2nc(O)c([N+](=O)[O-])c(=O)[nH]2)cc(OC)c1O`, the inhibition is 15%. To `Cc1cccc(NC(=S)NC(=O)C(c2ccccc2)c2ccccc2)n1` belongs -6.56%; to `CCOc1ccc2noc3c2c1C(=O)c1ccccc1-3`, 31.7%; to `CCOC(=O)c1c(C)oc2c1C(=O)c1ccccc1C2=O`, 6.8%.

`CN1C(=O)S/C(=C/c2cccn2-c2cccc(C(=O)O)c2)C1=O`: the inhibition is 6.22%.

Regarding `Cc1ccc(NC(=O)CN2C(=O)S/C(=C\c3cccn3-c3cccc(C(=O)O)c3)C2=O)cc1C`, the inhibition was -0.87%. To `Cc1cccc(C)c1NC(=O)CN1C(=O)S/C(=C\c2cccn2-c2cccc(C(=O)O)c2)C1=O` belongs 6.97%; to `Cc1ccccc1NC(=O)CN1C(=O)S/C(=C\c2cccn2-c2cccc(C(=O)O)c2)C1=O`, 31.2%; to `Cc1ccc(OCC(=O)N2CCOCC2)cc1C`, -10.7%. As for `CCCOc1ccc(N2C(=O)CC(N3CCN(CCN=CC4=C(O)CC(C)(C)CC4=O)CC3)C2=O)cc1` (configuration not stated), the inhibition is 8.53%.

In general, inhibition refers to the drop in the measured response relative to a control, in per cent.
